From PubChem BioAssay (EPA / NIEHS) come the findings set out here.

Results filed as inconclusive are left out. The source made the active and inactive calls. How the source made its calls: active means hit-call score of the fitted dose curve at least 0.9, where 1 is the maximum; inconclusive means response in the unintended direction; inactive means score below 0.9.

Sequence of rat Neonicotinoid receptor (NNR), Chrna7 (gene 25302) (Q05941 whole entry, looked up): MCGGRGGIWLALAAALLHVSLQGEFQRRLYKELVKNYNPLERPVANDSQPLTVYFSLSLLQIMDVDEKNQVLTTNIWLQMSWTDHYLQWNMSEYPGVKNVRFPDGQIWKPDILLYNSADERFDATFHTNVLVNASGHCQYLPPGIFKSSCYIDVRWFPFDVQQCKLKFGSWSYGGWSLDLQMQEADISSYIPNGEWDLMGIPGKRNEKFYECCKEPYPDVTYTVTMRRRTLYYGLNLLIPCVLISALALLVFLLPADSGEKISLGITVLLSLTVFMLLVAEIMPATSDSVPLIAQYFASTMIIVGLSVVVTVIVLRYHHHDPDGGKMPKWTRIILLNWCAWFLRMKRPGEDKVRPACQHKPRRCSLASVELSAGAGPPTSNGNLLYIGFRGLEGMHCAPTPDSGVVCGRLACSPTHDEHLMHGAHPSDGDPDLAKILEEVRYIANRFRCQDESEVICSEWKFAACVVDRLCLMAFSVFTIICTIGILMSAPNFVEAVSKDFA
Sequence of human Neonicotinoid receptor (NNR), CHRNA2 (gene 1135) (Q15822 whole entry, looked up): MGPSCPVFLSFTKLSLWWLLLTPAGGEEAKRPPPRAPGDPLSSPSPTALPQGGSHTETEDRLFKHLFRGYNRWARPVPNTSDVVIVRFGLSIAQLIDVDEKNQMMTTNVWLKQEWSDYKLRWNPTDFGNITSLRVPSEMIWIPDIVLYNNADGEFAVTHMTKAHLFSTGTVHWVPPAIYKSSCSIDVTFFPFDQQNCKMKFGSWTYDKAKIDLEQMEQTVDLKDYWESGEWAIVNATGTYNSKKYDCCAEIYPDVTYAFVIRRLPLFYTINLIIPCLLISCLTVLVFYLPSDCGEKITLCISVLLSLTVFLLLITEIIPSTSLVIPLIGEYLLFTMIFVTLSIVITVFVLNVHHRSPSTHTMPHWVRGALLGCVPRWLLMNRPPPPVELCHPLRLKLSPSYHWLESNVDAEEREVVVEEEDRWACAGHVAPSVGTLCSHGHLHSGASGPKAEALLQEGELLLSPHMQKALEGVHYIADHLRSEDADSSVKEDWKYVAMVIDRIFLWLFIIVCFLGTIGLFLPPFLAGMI
Sequence of rat Neurokinin-1 Receptor (NK1), Tacr1 (gene 24807) (P14600 whole entry, looked up): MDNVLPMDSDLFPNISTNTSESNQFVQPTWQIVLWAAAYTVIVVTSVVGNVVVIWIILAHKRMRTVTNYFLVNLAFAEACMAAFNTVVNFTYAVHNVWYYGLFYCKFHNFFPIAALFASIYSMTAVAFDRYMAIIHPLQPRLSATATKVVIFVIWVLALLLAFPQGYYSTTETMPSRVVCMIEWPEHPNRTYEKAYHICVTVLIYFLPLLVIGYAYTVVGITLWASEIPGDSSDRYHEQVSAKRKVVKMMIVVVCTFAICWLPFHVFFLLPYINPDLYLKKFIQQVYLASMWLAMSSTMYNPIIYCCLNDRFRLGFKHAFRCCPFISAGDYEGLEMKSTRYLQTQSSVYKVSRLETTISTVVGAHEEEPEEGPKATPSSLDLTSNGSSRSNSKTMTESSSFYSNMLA
Sequence of rat Opioid Receptor, Non-selective Sodium (Na+) Binding, Oprm1 (gene 25601) (P33535 whole entry, looked up): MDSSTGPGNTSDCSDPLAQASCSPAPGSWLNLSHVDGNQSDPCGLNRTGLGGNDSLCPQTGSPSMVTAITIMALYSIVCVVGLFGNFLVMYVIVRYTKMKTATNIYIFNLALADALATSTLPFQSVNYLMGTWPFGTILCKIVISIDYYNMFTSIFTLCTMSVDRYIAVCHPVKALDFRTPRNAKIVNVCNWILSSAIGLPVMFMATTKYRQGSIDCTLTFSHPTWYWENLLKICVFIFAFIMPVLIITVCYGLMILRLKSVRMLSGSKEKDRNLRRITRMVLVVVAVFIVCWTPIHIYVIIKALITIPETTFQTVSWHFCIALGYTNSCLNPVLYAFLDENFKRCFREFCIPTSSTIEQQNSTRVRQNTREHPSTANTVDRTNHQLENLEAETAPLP
Sequence of rat Neurokinin-3 Receptor (NK3), Tacr3 (gene 24808) (P16177 whole entry, looked up): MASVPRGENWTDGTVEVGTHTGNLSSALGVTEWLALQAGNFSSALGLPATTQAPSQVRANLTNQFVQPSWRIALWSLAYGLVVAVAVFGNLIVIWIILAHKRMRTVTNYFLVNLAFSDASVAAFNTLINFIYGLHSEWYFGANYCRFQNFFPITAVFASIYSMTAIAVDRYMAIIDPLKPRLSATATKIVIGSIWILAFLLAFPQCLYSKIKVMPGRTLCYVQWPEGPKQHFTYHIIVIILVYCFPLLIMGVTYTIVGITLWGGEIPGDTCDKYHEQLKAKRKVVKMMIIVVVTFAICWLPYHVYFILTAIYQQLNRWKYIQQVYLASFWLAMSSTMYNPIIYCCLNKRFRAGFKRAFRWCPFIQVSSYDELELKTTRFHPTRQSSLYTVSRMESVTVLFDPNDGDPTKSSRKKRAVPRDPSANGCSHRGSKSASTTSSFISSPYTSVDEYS

The target in the first assay is rat Neurokinin-1 Receptor (NK1), Tacr1 (gene 24807) (UniProt P14600). The assay can be described thus: NVS_GPCR_rNK1: NovaScreen (NVS) G Protein-Coupled Receptor Assay for rat Neurokinin-1 Receptor (NK1) (AID 2283309). An outline of the steps:
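Rat submaxillary gland membranes; radioligand displacement read by filter-based scintillation counting after 1 h. Primary screen in duplicate at 25 uM; actives retested in concentration series; loss of binding fitted versus DMSO.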
For the molecule `CNC(=O)ON=C(C)SC`, the AC50 was 44.1 µM (active). Regarding `CCOP(=O)(OCC)Oc1cc(C)nc(C(C)C)n1`, the molecule was called inactive. Consider `CCCOCC(=Nc1ccc(Cl)cc1C(F)(F)F)n1ccnc1`, for which the result was inactive.

The target in another assay is rat Neurokinin-3 Receptor (NK3), Tacr3 (gene 24808) (UniProt P16177). The assay can be described thus: NVS_GPCR_rNK3: NovaScreen (NVS) G Protein-Coupled Receptor Assay for rat Neurokinin-3 Receptor (NK3) (AID 2283310). An outline of the steps:
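Rat cortical membranes; radioligand binding with filtration and scintillation counting, 2 h after dosing. Primary screen in duplicate at 25 uM, then concentration-response up to 50 uM; loss of binding signal relative to DMSO.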
Regarding `CN(C)C(=O)Nc1cccc(C(F)(F)F)c1`, the result was inactive. Consider `CCCOCC(=Nc1ccc(Cl)cc1C(F)(F)F)n1ccnc1`, for which the molecule was classed as inactive. For the molecule `CCOP(=O)(NC(C)C)Oc1ccc(SC)c(C)c1` (stereo not given), the result was inactive.

The target of another assay is rat Opioid Receptor, Non-selective Sodium (Na+) Binding, Oprm1 (gene 25601) (UniProt P33535). The assay can be described thus: NVS_GPCR_rOpiate_NonSelectiveNa: NovaScreen (NVS) G Protein-Coupled Receptor Assay for rat Opioid Receptor, Non-selective Sodium (Na+) Binding (AID 2283311). An outline of the steps:
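Rat forebrain membranes, radioligand displacement with filter scintillation counting, 1.5 h incubation. Screened in duplicate at 25 µM; hits then run in concentration-response up to 50 µM; loss of binding fitted versus DMSO.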
Take `CCOP(=S)(OCC)Oc1ccc([N+](=O)[O-])cc1`: the molecule was called inactive.

For `CCc1cccc(C)c1N(C(=O)CCl)C(C)COC` (stereo not given), the concentration at half-maximal activity (AC50) was 12.4 µM (active). On to `CCCSP(=O)(OCC)SCCC`, for which the call was inactive.

The next assay has as its target human Neonicotinoid receptor (NNR), CHRNA2 (gene 1135) (UniProt Q15822). As to the kind of experiment: NVS_LGIC_hNNR_NBungSens: NovaScreen (NVS) Ligand-Gated Ion Channel Assay for human Neonicotinoid receptor (NNR) (AID 2283313). The method, then: (§1) NVS_LGIC_hNNR_NBungSens is a biochemical, single-readout assay that uses extracted gene-proteins from Human neuroblastoma membrane cells in a tissue-based cell-free assay. Measurements were taken 2 hours after chemical dosing in a 48-well plate.NVS_LGIC_hNNR_NBungSens is one of one assay component(s) measured or calculated from the NVS_LGIC_hNNR_NBungSens assay. It is designed to make measurements of radioligand binding, a form of binding reporter, as detected with scintillation counting signals by Filter-based radiodetection technology.Data from the assay component NVS_LGIC_hNNR_NBungSens was analyzed into 1 assay endpoint. This assay endpoint, NVS_LGIC_hNNR_NBungSens, was analyzed in the positive analysis fitting direction relative to DMSO as the negative control and baseline of activity. Using a type of binding reporter, loss-of-signal activity can be used to understand changes in the binding as they relate to the gene CHRNA2. Furthermore, this assay endpoint can be referred to as a primary readout, because the performed assay has only produced 1 assay endpoint. To generalize the intended target to other relatable targets, this assay endpoint is annotated to the ion channel intended target family, where the subfamily is ligand-gated ion channel.
(§2) Binding assays used specific radioligands (tritiated, iodinated) with non-radioactive competitive displacement ligands in agonist or antagonist protocols (as indicated) and various reference compounds and inhibitors to titrate specific binding to receptors and transporters. Most enzyme assays (CYPs, kinases, phosphatases, proteases, HDACs) used recombinant protein and specific substrates (fluorescence mostly, some colorimetric and radioactive) and inhibitors, followed by a biochemical separation of substrate and product. All assays for the biochemical HTS were initially run in duplicate at a single concentration (10 uM for CYP450 assays and 25 uM for all others). Assay-chemical combinations meeting a pre-defined threshold (e.g., 30% inhibition and other criteria defined below) were then run in singleton concentration-response format with maximum concentration of 20 uM for CYPs and 50 uM for all others. Each assay was run with positive and negative controls, and concurrent controls on every plate. The follow-up (secondary) screen tested active chemical-pairs in concentration series, as well as a few additional assays not tested in the primary screen, some selected negative inactives, and several cases re-run in the concentration series for confirmatory purposes.
In the case of `CSc1nnc(C(C)(C)C)c(=O)n1N`, the molecule was called inactive. As to `C[N+]1(C)CCCCC1`, the concentration at half-maximal activity (AC50) was 11.2 µM (active).

With `CC(=NC#N)N(C)Cc1ccc(Cl)nc1`, the half-maximal activity concentration (AC50) was 4.61 µM (active).

The next assay concerns the target rat Neonicotinoid receptor (NNR), Chrna7 (gene 25302) (UniProt Q05941). The assay can be described thus: NVS_LGIC_rNNR_BungSens: NovaScreen (NVS) Ligand-Gated Ion Channel Assay for rat Neonicotinoid receptor (NNR) (AID 2283315). As to the method: as §1, with “NVS_LGIC_rNNR_BungSens” for “NVS_LGIC_hNNR_NBungSens”, “Rat cortical membranes” for “Human neuroblastoma membrane cells”, “2.5” for “2”, “plate.NVS_LGIC_rNNR_BungSens” for “plate.NVS_LGIC_hNNR_NBungSens”, “NVS_LGIC_rNNR_BungSens,” for “NVS_LGIC_hNNR_NBungSens,”, “Chrna7.” for “CHRNA2.”
as §2, with “Assay-chemical combinations meeting a pre-defined threshold (e.g., 30% inhibition and other criteria defined below) were then run in singleton concentration-response format with maximum concentration of 20 uM for CYPs and 50 uM for all others.” left out
As to `Cc1ccn2nc(S(=O)(=O)Nc3c(F)cccc3F)nc2n1`, the call was inactive. Regarding `CCOP(=O)(OCC)Oc1cc(C)nc(C(C)C)n1`, the molecule was called inactive.

`CCCOc1nn(C(=O)NS(=O)(=O)c2ccccc2C(=O)OC)c(=O)n1C`: the outcome was inactive.

Take `C[N+]1(C)CCCCC1`: the half-maximal activity concentration (AC50) was 6.52 µM (active).

For `CC(=NC#N)N(C)Cc1ccc(Cl)nc1`, the half-maximal activity concentration (AC50) is 8.03 µM (active).

The next assay has as its target Voltage-dependent N-type calcium channel subunit alpha-1B (Rattus norvegicus) (UniProt Q02294). As to the kind of experiment: NVS_IC_rCaChN: NovaScreen (NVS) Ion Channel Assay for rat Calcium Channel, Type N (CaChN) (AID 2283317).
`CCCCOC(=O)c1ccccc1C(=O)O`: the result was inactive. Take `COP(=O)(OC)C(O)C(Cl)(Cl)Cl` (stereo not given): the result was inactive. In the case of `CCCCSP(=O)(SCCCC)SCCCC`, the result was inactive.

In a further assay the target is rat Opioid Receptor, Non-selective Binding, Oprm1 (gene 25601) (UniProt P33535). The assay can be described thus: NVS_GPCR_rOpiate_NonSelective: NovaScreen (NVS) G Protein-Coupled Receptor Assay for rat Opioid Receptor, Non-selective Binding (AID 2283318). The essentials: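 Rat forebrain membranes, cell-free radioligand binding with filter-based scintillation counting, read 1.5 h after dosing. Primary screen in duplicate at 25 uM; actives retested in concentration series. Loss of signal versus DMSO baseline scored.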
Sequence of rat Opioid Receptor, Non-selective Binding, Oprm1 (gene 25601) (P33535 whole entry, looked up): as the sequence (P33535 whole entry, looked up) above
On to `CCc1cccc(CC)c1N(COC)C(=O)CCl`, for which the molecule was classed as inactive. For the molecule `CCOC(=O)CC(SP(=O)(OC)OC)C(=O)OCC` (stereo not given), the molecule was called inactive. As to `CCOP(=S)(OCC)Oc1ccc2c(C)c(Cl)c(=O)oc2c1`, the molecule was classed as inactive. For the molecule `CCc1cccc(C)c1N(C(=O)CCl)C(C)COC` (stereo not given), the AC50 is 14.7 µM (active). Turning to `CCCOCC(=Nc1ccc(Cl)cc1C(F)(F)F)n1ccnc1`, the AC50 is 12.1 µM (active).
